Screening results: PubChem, National Center for Advancing Translational Sciences (NCATS)
Hits are enriched below; roughly 2.4% of the tested compounds scored in any of these assays.
Anthrax LT inh – inhibitors of anthrax lethal toxin internalization; Cells, anthrax lethal toxin internalization, FRET ratio (460/530); Potency, µM (doses to about 40 µM), for the others: at the highest dose activity change, negative = inhibition, usual class: inhibitors; 70,000 tested, 0.67% active; AID 912; note: % is set by controls: 0 for no effect and ±100 for the full control effect; nearly all actives have a fitted effect of over 50% in size
AmpC nodet inh – inhibitors of E. coli AmpC beta-lactamase without detergent; P00811; AmpC nitrocefin hydrolysis, absorbance 480 nm, no detergent; Potency, µM (top dose mostly 28.7 µM), without a hit: at the highest dose activity change, negative = inhibition; 71,000 tested, 1.8% active; AID 585; note: % of control where 0% means no effect
Target sequence (P00811 whole entry, looked up): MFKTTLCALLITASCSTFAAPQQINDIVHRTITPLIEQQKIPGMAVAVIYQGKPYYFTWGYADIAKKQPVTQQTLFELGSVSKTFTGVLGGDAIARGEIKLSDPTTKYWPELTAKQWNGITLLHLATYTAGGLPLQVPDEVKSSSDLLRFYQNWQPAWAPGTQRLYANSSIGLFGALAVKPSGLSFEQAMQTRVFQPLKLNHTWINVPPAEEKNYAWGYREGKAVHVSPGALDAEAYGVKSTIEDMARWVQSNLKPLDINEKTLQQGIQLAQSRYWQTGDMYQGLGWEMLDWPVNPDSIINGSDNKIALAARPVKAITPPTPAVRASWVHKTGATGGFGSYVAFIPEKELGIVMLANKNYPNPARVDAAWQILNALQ
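AmpC, 20 mM phosphate pH 7.0; 15 min cpd preinc, RT; start with nitrocefin (800 uM stock); A480 kinetic read, 20 s intervals, 4 min. No-enzyme wells = negative control.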
AmpC det inh – inhibitors of E. coli AmpC beta-lactamase with detergent; P00811; purified AmpC, nitrocefin hydrolysis with detergent; Potency, µM (series often up to 28.7 µM), without a hit: at the highest dose activity change, negative = inhibition; 71,000 tested, 0.09% active; active = well fitted curve in the direction sought with a large enough effect; inconclusive = small, poorly fitted or top-dose-only effect; note: % is set by controls: 0 for no effect and ±100 for the full control effect
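E. coli AmpC (5.3 nM) in 20 mM phosphate pH 7.0 with 0.01% Triton X-100, preincubated 15 min RT with compound; nitrocefin (2 uL of 800 uM stock) hydrolysis followed by 480 nm absorbance every 20 s over 4 min.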
SmPrx2 inh – blocks S. mansoni peroxiredoxin 2 enzymatic activity. AID 448. Potency, µM. 65,000 tested, 0.07% active. S. mansoni Prx2 activity coupled to TGR/GSH (TGR is thioredoxin glutathione reductase), NADPH fluorescence loss, qHTS
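Prx2 inhibition was measured as reduced NADPH consumption when electrons flowed from NADPH through TGR and glutathione to Prx2 and H2O2. Plates were read kinetically over 8 min; enzyme reagents were held at 4 deg C during dispensing.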
Starred values were filed as active, the others as inactive; ? = inconclusive; nt = no result given; [ ] = dose if it differs, or a comment. Unless noted, calls come from the whole dose curve. Potency is the fitted concentration of half-maximal effect.

SMILES | Anthrax LT inh | AmpC nodet inh | AmpC det inh | SmPrx2 inh
Cc1ccc(S(=O)(=O)N2CCN(C(=O)CSc3nc4ccccc4c(=O)[nH]3)CC2)cc1 | -5.3% | 0.4% | -3.9% | >57
O=C1C2CC=CCC2C(=O)N1CC1CCCO1 (stereo unspecified) | -12.5% | -10.6% | -1.6% | >57
CCCC[N+]1(C)[C@@H]2CC(OC(=O)[C@@H](CO)c3ccccc3)C[C@H]1[C@H]1O[C@H]12 (stereo partly specified) | 1.4% | -1.3% | -0.7% | >57
O=C(Cn1nc(Cc2cccnc2)c2ccccc2c1=O)Nc1ccc2c(c1)OCO2 | -16.7% | 3.98µM*[single pt active] | 14.0% | >57
CCOC(=O)CS(=O)(=O)c1nc(-c2ccccc2)cc(C(F)(F)F)n1 | 3.16µM* | -3.0% | -8.1% | >57
COc1ccc2ccccc2c1C1CC(=O)N2CN(Cc3ccco3)CSC2=C1C#N (stereo unspecified) | ? | 3.98µM*[single pt active] | 0.5% | >57
CC1=C(C(=O)OC(C)C)C(c2c[nH]c3ccccc23)n2ncnc2N1 (stereo unspecified) | 4.0% | 3.98µM*[single pt active] | 12.3% | >57
COc1ccc([C@H](O)c2ccccn2)cc1 | -6.7%[8 µM] | 2.0%[5.75 µM] | -6.7%[5.75 µM] | >57
O=C(Cn1ncc2c(=O)oc3ccccc3c21)N1CCCN(Cc2ccccc2F)C1 | -13.2% | 3.98µM*[single pt active] | 24.0% | >57
O=C(c1cnn2ccccc12)N1CCCc2ccccc21 | 11.5% | 3.98µM*[single pt active] | 8.7% | >57
CC1(C(=O)NC2CCCC2)CCC(=O)N1Cc1cccs1 (stereo unspecified) | 1.7% | -2.6% | -4.9% | >57
COc1ccc(OC)c(C2CC(=O)N3CN(c4cccc(Cl)c4C)CSC3=C2C#N)c1 (stereo unspecified) | ? | 3.98µM*[single pt active] | 12.2% | >57
CC[C@H](CO)NC(=O)[C@@H]1C=C2c3cccc4[nH]cc(c34)C[C@@H]2N(C)C1 | ? | -7.7% | -2.7% | >57
Nc1nc(SCC(=O)O)[nH]c(=O)c1N | -2.7%[8 µM] | -8.1%[5.75 µM] | -3.6%[5.75 µM] | >57
CCOC(=O)N1CCN(c2nc(SC)nc3sc4c(c23)CC(C)(C)OC4)CC1 | ? | ? | ? | >57
Cc1c(C(=O)N2CCCC2)oc2c1-c1[nH]ncc1CC2 | 6.2% | 3.98µM*[single pt active] | 10.2% | >57
Cn1c(Cn2c(=O)sc3ccccc32)nnc1SCC(=O)Nc1cccc(F)c1 | -2.1% | 3.98µM*[single pt active] | 12.6% | >57
O=C(O)[C@@H]1CCCN[C@H]1C(=O)O | -2.0% | -0.6% | -1.8% | >57
O=C(O)c1ccc(C2SCC(=O)N2Cc2ccccc2)cc1 (stereo unspecified) | -15.6% | -7.5% | 4.9% | >57
CCN(CC)CCOc1ccc(Cc2ccccc2)cc1 | 25.1µM* | 65.4% | -1.2% | >57
CCCN1C(=O)c2cc(C(=O)NCc3cccs3)ccc2C1O (stereo unspecified) | -17.5% | 3.98µM*[single pt active] | 8.6% | >57
O=C(Cn1ncc2c(=O)oc3ccccc3c21)N1CCCc2ccccc21 | -4.2% | 14.8% | -1.5% | >57
CC(C)Cc1cc(C(=O)Nc2ccc3c(c2)OCO3)no1 | ? | 3.98µM*[single pt active] | 12.6% | >57
CCOC(=O)N1CCN(c2c(Nc3cc(C)[nH]n3)c(=O)c2=O)CC1 | -4.8% | 2.51µM*[single pt active] | 12.3% | ?
O=C1CCC(=O)N1c1cccc(-c2nc3ccccc3o2)c1 | 1.0% | 3.98µM*[single pt active] | 12.5% | >57
SMILES | Anthrax LT inh | AmpC nodet inh | AmpC det inh | SmPrx2 inh
COc1ccc(NC(=O)NCCCN2CCc3ccccc3C2)cc1 | -9.4% | 3.98µM*[single pt active] | 14.4% | >57
COc1ccc(OC)c(NC2c3ccccc3C(=O)N2Cc2ccc3c(c2)OCO3)c1 (stereo unspecified) | ? | 3.98µM*[single pt active] | 14.8% | >57
O=C(NCCN1C(=O)C2C3C=CC(C3)C2C1=O)NCc1ccccc1 (stereo unspecified) | -5.5% | 3.98µM*[single pt active] | 12.5% | >57
C[C@@H]1O[C@@H](O[C@H]2C[C@@H](O)[C@]3(CO)[C@@H]4[C@@H](O)C[C@]5(C)[C@H](C6=CC(=O)OC6)CC[C@@]5(O)[C@H]4CC[C@@]3(O)C2)[C@H](O)[C@H](O)[C@@H]1O | ? | -9.3% | -4.2% | >57
CCOC(=O)CSc1nnc(Cn2c(=O)sc3ccccc32)n1C | 0.5% | 8.3% | 5.4% | >57
Cc1ccccc1NC(=O)NCCN1C(=O)C2C3C=CC(C3)C2C1=O (stereo unspecified) | -13.1% | 2µM*[single pt active] | 13.2% | >57
COc1ccc(N2CSC3=C(C#N)C(c4cccc(OC)c4OC)CC(=O)N3C2)cc1 (stereo unspecified) | -11.7% | 3.98µM*[single pt active] | 10.4% | >57
Cn1c(=O)c2c(nc(/C=C\c3cccc(Cl)c3)n2C)n(C)c1=O | -2.5% | 12.4% | -0.1% | >57
c1ccc(CN2CCN(CCCNc3ccc4nnc(-c5ccccc5)n4n3)CC2)cc1 | ? | 120.4% | 7.5% | >57
CCN1CCN(C(=O)CSCc2nc(-c3ccc(OC)c(OC)c3)oc2C)CC1 | ? | 3.98µM*[single pt active] | 11.5% | >57
CCCCNC(=O)c1ccc2nc(-c3ccco3)c(-c3ccco3)nc2c1 | -8.1% | 3.98µM*[single pt active] | 7.9% | >57
O=C(O)COc1ccc(C(=O)Cc2ccc3c(c2)OCCCO3)c(O)c1 | -6.9% | -11.2% | -0.5% | >57
COC(=O)c1ccccc1NC(=O)Nc1nnc(N2CCCCC2C)s1 (stereo unspecified) | 1.26µM* | 3.98µM*[single pt active] | 11.6% | >57
COc1ccc(C2CC(=O)N3CN(c4ccc(C)c(Cl)c4)CSC3=C2C#N)cc1 (stereo unspecified) | -16.3% | 2.51µM*[single pt active] | 7.5% | nt
Cc1cc(Cc2c(C)c(C)c(Cc3cc(C)cc(C(C)(C)C)c3O)c(C)c2C)c(O)c(C(C)(C)C)c1 | -5.6%[8 µM] | -6.9%[5.75 µM] | -1.2%[5.75 µM] | >57
Cc1cc(O)ccc1Nc1nc2ccccc2nc1Nc1ccc(O)cc1C | 15.6% | 12.6µM* | 3.9% | nt
O=C1CCc2cc(S(=O)(=O)N3CCN(C(=O)c4ccco4)CC3)ccc2N1 | 12.4% | -8.4% | -0.2% | >57
C=CC1=C(C(=O)O)N2C(=O)[C@@H](NC(=O)/C(=N\OCC(=O)O)c3csc(N)n3)[C@@H]2SC1 | 3.0%[3.58 µM] | 0.316µM* | 0.2µM* | >57
CCCn1c(Nc2nc3ccccc3n2C)nc2ccccc21 | 6.31µM* | -12.8% | -3.9% | >57
COc1ccc(-c2cc([C@H](O)[C@@H]3CCCCN3)c3ccccc3n2)cc1 | 4.1%[8 µM] | -8.4%[5.75 µM] | -6.6%[5.75 µM] | >57
O=c1c[n+](CC[n+]2cc(=O)o[nH]2)[nH]o1 | 7.1%[8 µM] | 7.9%[5.75 µM] | -3.7%[5.75 µM] | >57
CC1CCN(S(=O)(=O)N2CCC(C(=O)N3CCC(N(C)CC4CCCO4)CC3)CC2)CC1 (stereo unspecified) | 4.4% | 3.98µM*[single pt active] | 15.6% | >57
CCc1c(O)c2c(c(O)c1C(C)=O)C(=O)c1c(cc(O)c(C(=O)O)c1C(=O)O)C2=O | -11.2%[8 µM] | -17.0%[5.75 µM] | -2.8%[5.75 µM] | >57
C[C@H]1[C@H](C)OC(=O)C[C@H](O)C[C@H](O)C[C@H](O)CC[C@H](O)[C@H](O)CC(=O)C[C@H](O)[C@H](C(=O)O)[C@H](O)C[C@H](O[C@@H]2O[C@@H](C)[C@H](O)[C@@H](N)[C@@H]2O)C=CC=CC=CC=CCCC=CC=C[C@@](C)(O)[C@H]1O | -7.1%[8 µM] | 83.5%[5.75 µM] | -4.2%[5.75 µM] | >57
CCOC(=O)c1cccc(NC(=O)CN2C(=O)C3C4C=CC(C4)C3C2=O)c1 (stereo unspecified) | 9.5% | 3.4% | 4.1% | >57
Cc1ccccc1N1C(=O)c2sc3nc4c(c(=O)n3c2C1=O)CCC4 | 12.6µM* | -16.8% | 11.0% | nt
COc1cc(OC)c(NC2c3ccccc3C(=O)N2c2cc(C)ccn2)cc1Cl (stereo unspecified) | -9.6% | 82.5% | 8.5% | >57
COc1cccc(C(=O)Nc2cccc(-c3nnc(-c4ccccc4)o3)c2)c1 | 2µM* | 0.9% | 7.4% | nt
